Assay outcomes: PubChem BioAssay, National Center for Advancing Translational Sciences (NCATS)
In the library only some 3.3% were active in any assay of this set; here they are far more common.
PI5P4Ka inh = PI5P4K alpha (human) kinase inhibition | P48426 | PI5P4Kalpha enzyme, ADP-Glo luminescence, 60 min; active compounds read low | max response, % | 330,000 tested, 1.2% active; active = max response of -50% or lower; inconclusive = between -30% and -50%; inactive = -30% or higher; also: value at the top dose of about 77 µM; % is scaled to controls: 0 for no effect and ±100 for the full control effect
Target sequence (P48426 whole entry, looked up): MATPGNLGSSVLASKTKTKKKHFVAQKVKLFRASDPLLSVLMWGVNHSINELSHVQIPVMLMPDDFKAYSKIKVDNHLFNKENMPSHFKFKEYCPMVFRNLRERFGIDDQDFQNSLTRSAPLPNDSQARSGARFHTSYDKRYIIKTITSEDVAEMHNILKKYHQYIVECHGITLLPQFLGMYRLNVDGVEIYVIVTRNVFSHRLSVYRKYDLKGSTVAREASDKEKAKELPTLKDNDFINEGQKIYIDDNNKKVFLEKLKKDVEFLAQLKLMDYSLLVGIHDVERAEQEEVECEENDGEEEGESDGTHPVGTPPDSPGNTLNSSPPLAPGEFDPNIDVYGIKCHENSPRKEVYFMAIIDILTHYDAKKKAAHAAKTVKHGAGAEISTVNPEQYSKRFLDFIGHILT
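Luminescence from ADP-Glo served as readout of PI5P4Kalpha activity in a qHTS format. Reaction: enzyme, substrate, compound, ATP at 5 microM final, 60 min at RT.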
D3 antag = blocks the human D3 dopamine receptor. P35462. D3R cells, DiscoveRx beta-arrestin luminescence, antagonist mode; active compounds read low. max response, negative = inhibition, %. 360,000 tested, 2.5% active; in the data active = max response below about -50%; inconclusive = no clear call, values can overlap the other calls; also: % is scaled to controls: 0 for no effect and ±100 for the full control effect
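Cells plated overnight at 1500 cells/well, then exposed to library compounds with dopamine controls for 90 minutes at 37 degrees C. DiscoveRx reagent added for 30–60 minutes at room temperature; luminescence read, quantitative HTS format.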
LDHA inh = inhibitors of human lactate dehydrogenase A. P00338. purified LDHA, NADH/diaphorase-resazurin fluorescence; active compounds read low. activity change, % (values are at about 110 or 230 µM). 480,000 tested, 0.15% active. AID 1347041; in the data active = activity change below about -30%; inconclusive = mostly about -25% to -30%;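 also: plate controls were DMSO wells for no effect and wells without enzyme for full effect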
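Human LDH5 at 2 nM final in Tris HCl pH 7.4 with 0.06 mM NADH and 0.2 mM pyruvate, reacted 5 minutes at room temperature. Remaining NADH coupled via diaphorase/resazurin; resorufin fluorescence read at 0 and 20 minutes, normalized to enzyme-free and DMSO wells.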
DRD3 agonist = agonists of human D3 dopamine receptor; P35462; D3R DiscoveRx beta-arrestin cells, luminescence, 90 min; max activation, %; 410,000 tested, 0.58% active; AID 652048; in the data active = max activation above about 30%; also: 0% is about no effect
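Agonist mode: compounds and dopamine controls were applied to plated cells for 90 min at 37 degrees C after an overnight attachment at 1500 cells/well. Luminescent read-out followed 30 - 60 minutes at room temperature with DiscoveRx detection reagent.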
PI4K2A block = inhibitors of human PI4K2A; Q9BTU6; purified PI4K2A, ADP-Glo luminescence, 1 h; active compounds read low; activity change, negative = inhibition, % at 76.9 µM; 420,000 tested, 0.13% active; AID 1346378; in the data active = activity change below about -50%; inconclusive = mostly about -30% to -49%;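 also: -100% = wells without enzyme as full effect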
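PI4K2A activity was measured by ADP-Glo luminescence: enzyme (4 ug/mL stock) and phosphatidylinositol (1.2 mM stock) in Tris pH 7.5/MgCl2/EGTA/Triton X-100 buffer were reacted with ATP (300 microM stock) for one hour at ambient temperature.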
Active calls of the source: *.

`CN(C)c1ccc(/C=C/C=C2/C(=O)NC(=O)N(c3ccccc3)C2=O)cc1` gave PI5P4Ka inh -78*, D3 antag -22, LDHA inh 0, DRD3 agonist -2 and PI4K2A block -27.
For CCOC(=O)[C@]12Cc3ccc(C)cc3[C@H]1N(C1CCCCC1)C(=O)c1ccccc12 the results were PI5P4Ka inh -7, D3 antag -73*, LDHA inh 2, DRD3 agonist -9 and PI4K2A block 17.
CCOC(=O)C1=Nc2ccccc2/C1=C\c1c(O)n(C)c(=O)n(C)c1=O was read as PI5P4Ka inh -64*, D3 antag -10, LDHA inh -2, DRD3 agonist -4 and PI4K2A block inconclusive.
For Cc1nc2cc(OC(=O)N(C)Cc3cccc(-c4ccncc4)c3)ccc2s1 the results were PI5P4Ka inh 0, D3 antag 128, LDHA inh -1, DRD3 agonist 33* and PI4K2A block -5.
`COc1cc(C[C@@H](C)N)c(OC)cc1Br` gave DRD3 agonist -10 and PI4K2A block inactive.
For CN1CCC(O)(c2ccc(F)cc2)C(C(=O)c2ccc(F)cc2)C1 (configuration not stated) the results were DRD3 agonist 2 and PI4K2A block 5.
`COc1cc2c(cc1OC)-c1c(OC)c(OC)cc3c1[C@H](C2)N(C)CC3` gave PI5P4Ka inh -5, D3 antag -59*, LDHA inh 1, DRD3 agonist -41 and PI4K2A block inconclusive.
For O=C(NCCN1CCC2(CC1)C(=O)NCN2c1cccc(F)c1)c1ccc2ccccc2c1 the results were PI5P4Ka inh 1, D3 antag -89*, LDHA inh -3, DRD3 agonist -11 and PI4K2A block -1.
O=[N+]([O-])c1ccc(N(CCO)CCO)c2c1no[n+]2[O-] was read as PI5P4Ka inh inconclusive, D3 antag -99*, LDHA inh 6, DRD3 agonist -23 and PI4K2A block inconclusive.
For CC(C)c1ccc(CNCCc2c[nH]c3ccccc23)cc1 the results were LDHA inh 5.
For NC1(c2ccccc2)CC1 the results were LDHA inh 1.
`COc1ccc2c(c1OC)CN1CCc3cc4c(cc3C1C2)OCO4` (configuration not stated) gave PI5P4Ka inh 3, D3 antag -106*, LDHA inh -5, DRD3 agonist -2 and PI4K2A block 29.
Screening O=C(O)CC1OCC=C2CN3CCC45C6=CC(=O)C(=O)C([N+](=O)[O-])=C6NC4C1C2CC35 (configuration not stated) returned PI5P4Ka inh 1, D3 antag -8, LDHA inh 22, DRD3 agonist -9 and PI4K2A block -61*.
Screening O=C1NC(=O)N(Cc2ccco2)C(=O)/C1=C/C=C/c1ccco1 returned PI5P4Ka inh -83*, D3 antag -13, LDHA inh -5, DRD3 agonist 1 and PI4K2A block inconclusive.
Cc1ccc(OCCOc2cccc(C=C3C(=O)NC(=O)NC3=O)c2)c(C)c1 was read as PI5P4Ka inh -62*, D3 antag 6, LDHA inh -13, DRD3 agonist 2 and PI4K2A block inconclusive.
Screening O=C(NCCN1CCC(n2c(=O)[nH]c3ccccc32)CC1)c1ccc2ccccc2c1 returned PI5P4Ka inh 0, D3 antag -55*, LDHA inh -6, DRD3 agonist -10 and PI4K2A block 0.
Screening O=C(c1ccccc1)C(CN1CCCC1)c1ccccc1 (configuration not stated) returned PI5P4Ka inh -10, D3 antag -56*, LDHA inh -8, DRD3 agonist -9 and PI4K2A block 34.
CC(=O)Nc1ccc(S(=O)(=O)N2Cc3ccccc3-n3nncc3C2)cc1 was read as PI5P4Ka inh -1, D3 antag 16, LDHA inh -30*, DRD3 agonist 1 and PI4K2A block -3.
`CCc1ccc(OCC(=O)N2CCN(Cc3ccc4c(c3)OCO4)CC2)cc1` gave PI5P4Ka inh 10, D3 antag inconclusive, LDHA inh -3, DRD3 agonist -13 and PI4K2A block -3.
`COc1ccc(F)cc1C(=O)C1CCCN(Cc2ccc(O)cc2)C1` (configuration not stated) gave PI5P4Ka inh -5, D3 antag -65*, LDHA inh -9, DRD3 agonist -15 and PI4K2A block 0.
Screening COc1ccc(C(CNC(=O)Cc2ccc(Cl)c(Cl)c2)N(C)C)cc1 (configuration not stated) returned PI5P4Ka inh -2, D3 antag -2, LDHA inh -8, DRD3 agonist -13 and PI4K2A block -10.
`O=C1NC(=O)N(c2ccc(Cl)cc2)C(=O)/C1=C\c1ccc(Sc2nc3ccccc3[nH]2)o1` gave PI5P4Ka inh -87*, D3 antag -21, LDHA inh -76*, DRD3 agonist -9 and PI4K2A block inconclusive.
c1ccc2c(CCNC3CCCCC3)c[nH]c2c1 was read as PI5P4Ka inh 0, D3 antag -22, LDHA inh -20, DRD3 agonist -4 and PI4K2A block 3.
ClCCN(CCCl)c1ccc(/C=C/c2sc3ccccc3[n+]2CCCCI)cc1 was read as LDHA inh -17.
CN(C)c1ccc(/C=C2\C(=O)NC(=O)N(Cc3ccc(F)cc3)C2=O)cc1 was read as PI5P4Ka inh -22, D3 antag -11, LDHA inh 0, DRD3 agonist -3 and PI4K2A block -1.
For CN1C[C@H](CO)C[C@@H]2c3cccc4[nH]cc(c34)C[C@H]21 the results were PI5P4Ka inh 1, D3 antag -56*, LDHA inh -1, DRD3 agonist 30* and PI4K2A block 0.
`CN1[C@H]2CC[C@@H]1[C@@H](C(=O)O)[C@@H](OC(=O)c1ccccc1)C2` gave DRD3 agonist -11.
For CC(NCc1ccco1)C(O)c1ccccc1 (configuration not stated) the results were LDHA inh 2.
Screening COc1ccc(Br)cc1CN1CCN(CCO)CC1 returned D3 antag -87*, LDHA inh -15, DRD3 agonist -32 and PI4K2A block 4.
`COc1ccccc1N1CCNCC1` gave PI5P4Ka inh -1, D3 antag -17, LDHA inh -4, DRD3 agonist -11 and PI4K2A block 3.
Screening ClC1=CC[C@@H]2CN(CCN3CCOCC3)C[C@@H]2C1 returned LDHA inh 1.
